From PubChem BioAssay (EPA / NIEHS) come the findings set out here.

Inconclusive results are not listed. The source made the active and inactive calls. Rule for the calls: active = hit-call score of the fitted dose curve at least 0.9, where 1 is the maximum; inconclusive = response in the unintended direction; inactive = score below 0.9.

In the assay the target is human Thyroid Receptor alpha (THRa1), THRA (gene 7067) (UniProt P10827). Put plainly: ATG_THRa1_TRANS: Attagene TRANS-FACTORIAL HepG2 Assay for human Thyroid Receptor alpha (THRa1) (AID 2283014). The procedure: ATG_TRANS is a cell-based, multiplexed-readout assay that uses HepG2, a human liver cell line, with measurements taken at 24 hours after chemical dosing in a 24-well plate.ATG_THRa1_TRANS is one of 30 assay component(s) measured or calculated from the ATG_TRANS assay. It is designed to make measurements of mRNA induction, a form of inducible reporter, as detected with fluorescence intensity signals by Reverse transcription polymerase chain reaction (RT-PCR) and Capillary electrophoresis technology.Data from the assay component ATG_THRa1_TRANS was analyzed into 1 assay endpoint. This assay endpoint, ATG_THRa1_TRANS, was analyzed in the positive analysis fitting direction relative to DMSO as the negative control and baseline of activity. Using a type of inducible reporter, measures of mRNA for gain-of-signal activity can be used to understand the reporter gene at the transcription factor-level as they relate to the gene THRA. Furthermore, this assay endpoint can be referred to as a primary readout, because this assay has produced multiple assay endpoints where this one serves a reporter gene function. To generalize the intended target to other relatable targets, this assay endpoint is annotated to the nuclear receptor intended target family, where the subfamily is non-steroidal.
Sequence of human Thyroid Receptor alpha (THRa1), THRA (gene 7067) (P10827 whole entry, looked up): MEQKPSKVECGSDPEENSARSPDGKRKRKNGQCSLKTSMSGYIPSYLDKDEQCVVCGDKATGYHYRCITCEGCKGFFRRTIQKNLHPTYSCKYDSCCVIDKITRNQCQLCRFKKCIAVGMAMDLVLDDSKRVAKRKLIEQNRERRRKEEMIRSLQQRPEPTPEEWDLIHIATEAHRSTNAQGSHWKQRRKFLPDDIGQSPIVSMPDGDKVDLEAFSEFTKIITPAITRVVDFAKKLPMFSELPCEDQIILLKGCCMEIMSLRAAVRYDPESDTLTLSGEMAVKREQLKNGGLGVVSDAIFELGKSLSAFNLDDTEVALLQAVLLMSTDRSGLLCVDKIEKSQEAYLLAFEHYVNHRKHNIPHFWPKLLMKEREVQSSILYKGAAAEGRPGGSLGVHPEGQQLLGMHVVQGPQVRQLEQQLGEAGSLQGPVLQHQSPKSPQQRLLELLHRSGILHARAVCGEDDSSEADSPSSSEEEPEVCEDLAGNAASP
Human liver HepG2 cells are transiently transfected with multiple reporter transcription units (MRTUs) in 6-well plates using FuGene 6 reagent (Roche; 3 ml FuGene/1 mg DNA). The MRTU constructs are regulated by a cis-regulating element (promoter). […] A major difference between the CIS and TRANS system is that in CIS activities of endogenous TFs are measured, whereas the TRANS assay evaluates changes in activities of exogenous, chimeric NR-Gal4 proteins. […] At the end of 24 hour incubation, total RNA was isolated using TriZol reagent (Invitrogen). The isolated RNA is then reverse-transcribed using oligo(dT) primer and Mo-MLV reverse transcriptase (Invitrogen) with DNAse I (Ambion) treatment for 30 min. The one-tenth of the produced cDNA was amplified by PCR using Taq DNA polymerase (Invitrogen) and two reporter sequence-specific primers. The PCR products were fluorescently labeled by primer extension with 6-arboxyfluorescein (6-FAM) 5'-labeled reporter sequence-specific primer (2 min at 95 C, 20 s at 68 C and 10 min at 72 C) and these products were digested with 5U of HpaI (New England Biolabs) for 2h at 37 C. The fragments were purified using Qiaquick PCR columns (Qiagen), analyzed on an ABI 3130xL genetic analyzer (Applied Biosystems) with peak positions identified by using a set of X-rhodamine (ROX)-labeled MapMarker1000 molecular weight standards (BioVentures). The raw capillary electrophoresis data was processed using Attagraph software (Attagene).
On to `O=[N+]([O-])C=Cc1ccccc1`, for which the compound was classed as inactive.

On to `C[C@]12CC[C@H](O)C[C@H]1CC[C@@H]1[C@@H]2C[C@@H](O)[C@]2(C)[C@@H](C3=CC(=O)OC3)CC[C@]12O`, for which the outcome was inactive.

For the compound `Nc1ccccc1C(=O)OCCc1ccccc1`, the compound was called inactive.

With `CCNCC`, the outcome was inactive.

Consider `CC1OC(C)OC(C)O1` (stereo not given), for which the result was inactive.

Consider `CC(C)COP(=O)(OCC(C)C)OCC(C)C`, for which the compound was called inactive.

Take `CN1C[C@H](C(=O)N[C@]2(C)O[C@@]3(O)[C@@H]4CCCN4C(=O)[C@H](Cc4ccccc4)N3C2=O)C=C2c3cccc4[nH]cc(c34)C[C@H]21`: the call was inactive.

On to `CNC(=O)Oc1cc(C)c(SC)c(C)c1`, for which the call was inactive.

Regarding `CCN(CC)C(=S)S`, the result was inactive.

Regarding `Cc1ccc(C)c2ccccc12`, the outcome was inactive.

Regarding `CC1CCC(=O)O1` (stereo not given), the compound was called inactive.

As to `CCCCCc1cc(O)cc(O)c1`, the outcome was inactive.

For `Nc1c(Cl)c(Cl)c(Cl)c(Cl)c1Cl`, the compound was classed as inactive.

Turning to `N#CCCCCC#N`, the compound was called inactive.

With `Cc1ccc(N(SC(F)(Cl)Cl)S(=O)(=O)N(C)C)cc1`, the outcome was inactive.

For the compound `NNc1ccccc1`, the call was inactive.

Turning to `CCCCOP(=O)(O)OCCCC`, the result was inactive.

`CC(C)(c1cc(Cl)c(O)c(Cl)c1)c1cc(Cl)c(O)c(Cl)c1`: the call was inactive.

Take `N#Cc1cc(I)c(O)c(I)c1`: the call was inactive.

As to `CN(C)CCC#N`, the outcome was inactive.

Take `Cl/C=C\CCl`: the compound was classed as inactive.

Regarding `O=S(=O)(O)O`, the call was inactive.

As to `CCC[N+](=O)[O-]`, the result was inactive.

Consider `CC(C)[C@@H](C(=O)O[C@@H](C#N)c1cccc(Oc2ccccc2)c1)c1ccc(Cl)cc1`, for which the call was inactive.

With `O=C(NC(=O)c1c(F)cccc1F)Nc1ccc(Oc2ccc(C(F)(F)F)cc2Cl)cc1F`, the compound was called inactive.

On to `O=C1C(Cl)=C(Cl)C(=O)C(Cl)=C1Cl`, for which the call was inactive.

In the case of `C=C(Cl)CCl`, the outcome was inactive.

Take `CCCC=NO`: the call was inactive.

For the compound `O=C1C=CC(=O)C=C1`, the outcome was inactive.

For the compound `O=P(O)(Oc1ccccc1)Oc1ccccc1`, the outcome was inactive.

With `CC(C)CCCCCCCOC(=O)c1ccccc1C(=O)OCCCCCCCC(C)C`, the result was inactive.

With `Oc1ccc(C2(c3ccc(O)cc3)c3ccccc3-c3ccccc32)cc1`, the call was inactive.

As for `CCCOC(=O)c1ccccc1C(=O)OCCC`, the outcome was inactive.

In the case of `CCCCNP(N)(N)=S`, the compound was classed as inactive.

On to `CC(=O)c1cc2c(cc1C)C(C)(C)C(C)CC2(C)C` (stereo not given), for which the compound was classed as inactive.

Take `COC(C)(C)CCC[C@H](C)C/C=C/C(C)=C/C(=O)OC(C)C`: the result was inactive.

In the case of `Nc1cc(Cl)cc(Cl)c1`, the outcome was inactive.

As for `CCOP(=O)(OCC)OCC`, the compound was classed as inactive.

Turning to `O=C(O)CCl`, the result was inactive.

For the compound `C=CC(=O)OCCO`, the call was inactive.
